PubChem BioAssay AID1063 (University of Pittsburgh Molecular Library Screening Center, 2008)
Hit rate of the full screen: of about 200,000 compounds, about 18,000 (9%) were called active. The sample holds actives, similar compounds and a random draw of the others, so the mix is not that of the screen. Unmarked numbers belong to inactive results. Cut-off read from the data, not from the text of the source: active = inhibition above about 50%; inactive = the rest.

Experiment: antileishmanial activity against promastigotes – primary screen (AID 1063);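 note: promastigotes grown with compound for 44 hours at 28 °C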
Conditions: Leishmania major promastigotes, resazurin fluorescence viability; at 10 µM; active compounds read high

Compound | inhibition
CCOCCc1c(O)[nH]c(=S)[nH]c1=O | -2.27%
CSC1=NP(=S)(SC)N(C)c2nc3n(c21)CCC3 (centres undefined) | 2.74%
c1ccc2sc(C3CCCNC3)nc2c1 (centres undefined) | 31.9%
Nc1ccc(C(=O)N/N=C2/CN3CCC2CC3)cc1 | -7.96%
COC(=O)N1C(c2ccccc2)C1c1ccccc1 (centres undefined) | -7.32%
CN1CCC(N(C)Cc2cccnc2)CC1 | -2.3%
COc1ccc(CN2CCN(c3ccccc3F)CC2)c(OC)c1 | 9.36%
CC(C)(C)c1ccc(OC(=O)N2CCCCC2)cc1 | -10.5%
Cn1c(O)c(C=NCCN2CCNCC2)c(=O)n(C)c1=O | -6.59%
CN(C)C(=O)Oc1cc(=O)n2c3c(cccc13)CCC2 | 23.7%
CCNc1nc2[nH]c(=O)c3c(c2s1)OC(N)=C(C#N)C3c1cccs1 (centres undefined) | 56.6% (active)
CC(=NCc1ccc2c(c1)OCO2)c1c(O)[nH]c(=O)[nH]c1=O | -2.64%
O=c1[nH]c(=S)n(C2CC2)c(O)c1/C=N/N1CCOCC1 | -5.26%
NC(=O)Cn1cc(C(=O)c2ccccc2F)c2ccccc21 | -6.3%
CN1CCN(C(=O)COc2ccc(C(C)(C)C)cc2Br)CC1 | 59.9% (active)
N#Cc1ccc(Cn2cc(C(=O)c3ccco3)c3ccccc32)cc1 | 93.3% (active)
CC(c1ccccc1)(c1ccccc1)c1ccncc1 | 19.2%
COc1ccc(NC(=O)N2CCC3(CC2)OCCO3)c(OC)c1 | -0.24%
O=C(O)CCn1cc(C=C2C(=O)NC(=S)NC2=O)c(-c2cccc(Br)c2)n1 | -7.24%
CC(Cc1cccs1)NCc1ccc(Cl)cc1 (centres undefined) | 37.3%

Compound | inhibition
COc1ccc(NC(=O)c2cn(CCC#N)nc2-c2ccc([N+](=O)[O-])cc2)cc1 | -5.27%
c1cc2c(cc1CCNC1CCCCCC1)OCO2 | 95.2% (active)
COC(=O)C(c1ccccc1)N1CCCCCC1 (centres undefined) | -3.28%
COc1ccc(-c2nn(CCC#N)cc2C(=O)O)cc1 | -0.84%
O=C(CN1CCCC1=O)NCCc1ccccc1 | -2.62%
CC(C)c1ccc(OCC(=O)N2CCN(C)CC2)c(Br)c1 | 37.9%
O=C(NCC(c1cccnc1)N1CCN(c2ccccc2)CC1)Oc1ccccc1 (centres undefined) | 86.7% (active)
COc1ccccc1N1CCN(C(CNC(=O)Oc2ccccc2)c2cccnc2)CC1 (centres undefined) | 90.8% (active)
CC(C)CN1CCN(Cc2ccccc2C(F)(F)F)CC1CCO (centres undefined) | 1.28%
CN(C)C(=O)NC(O)C(Cl)(Cl)Cl (centres undefined) | -1.83%
Cc1nc2ccccn2c1P(=S)(N1CCCCC1)N1CCCCC1 | 97.4% (active)
CN1C2C=C(N(C(=O)c3ccc(Cl)cc3)c3ccccc3)CC1CC2 (centres undefined) | -6.27%
Cc1ccc(-c2cc(C(=O)N3CCC4(CC3)OCCO4)no2)cc1 | 3.46%
Fc1ccc(N2CCN(Cc3ccc4c(c3)OCO4)CC2)cc1 | 44.5%
N[C@@H](Cc1c[nH]c2ccccc12)c1nnc(SCc2c(F)cccc2Cl)o1 | -1.59%
CN(C)/C=C(\C=[N+](C)C)c1[nH]ncc1[N+](=O)[O-] | -3.98%
N#CC1=C(N)Oc2c(c(=O)oc3ccccc23)C1c1ccccc1OC(=O)c1cccs1 (centres undefined) | 8.6%
CN(C)CC1CCCCC1OC(=O)c1ccc(Cl)c(Cl)c1 (centres undefined) | 56.1% (active)
CC(C)Nc1nc(Cl)nc(NC(C)C)n1 | 24.7%
